Assays:
Test in all cases: log2 ratio of Biotin-Ahx-Ub-VS probe labelling (fragment/DMSO); higher = less target engagement (more negative = stronger competition), active = hit call of the paper (q ≤ 0.05, log2 ratio ≤ -1)
Conditions in all cases: compound concentration: 200 uM; treatment time: 3 h
USP34 = USP34 (UniProt Q70CQ2)
How it was run: (§1)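 Each value is an average log2 ratio of fragment to vehicle, tested by unpaired t-test. The underlying Spectronaut label-free quantities were global-median-normalised, and only proteins with ≥2 unique peptides were included. Triplicate HEK293T lysate samples (495 µg) were exposed to fragment at 200 µM or vehicle for 3 h, then to Biotin-Ahx-Ub-VS at 0.5 µM final for 1 h, before NeutrAvidin enrichment of labelled DUBs, LysC and trypsin digestion, and diaPASEF LC-MS/MS.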

USP36 = target: T1, USP36 (UniProt Q9P275)
T1 sequence (whole entry): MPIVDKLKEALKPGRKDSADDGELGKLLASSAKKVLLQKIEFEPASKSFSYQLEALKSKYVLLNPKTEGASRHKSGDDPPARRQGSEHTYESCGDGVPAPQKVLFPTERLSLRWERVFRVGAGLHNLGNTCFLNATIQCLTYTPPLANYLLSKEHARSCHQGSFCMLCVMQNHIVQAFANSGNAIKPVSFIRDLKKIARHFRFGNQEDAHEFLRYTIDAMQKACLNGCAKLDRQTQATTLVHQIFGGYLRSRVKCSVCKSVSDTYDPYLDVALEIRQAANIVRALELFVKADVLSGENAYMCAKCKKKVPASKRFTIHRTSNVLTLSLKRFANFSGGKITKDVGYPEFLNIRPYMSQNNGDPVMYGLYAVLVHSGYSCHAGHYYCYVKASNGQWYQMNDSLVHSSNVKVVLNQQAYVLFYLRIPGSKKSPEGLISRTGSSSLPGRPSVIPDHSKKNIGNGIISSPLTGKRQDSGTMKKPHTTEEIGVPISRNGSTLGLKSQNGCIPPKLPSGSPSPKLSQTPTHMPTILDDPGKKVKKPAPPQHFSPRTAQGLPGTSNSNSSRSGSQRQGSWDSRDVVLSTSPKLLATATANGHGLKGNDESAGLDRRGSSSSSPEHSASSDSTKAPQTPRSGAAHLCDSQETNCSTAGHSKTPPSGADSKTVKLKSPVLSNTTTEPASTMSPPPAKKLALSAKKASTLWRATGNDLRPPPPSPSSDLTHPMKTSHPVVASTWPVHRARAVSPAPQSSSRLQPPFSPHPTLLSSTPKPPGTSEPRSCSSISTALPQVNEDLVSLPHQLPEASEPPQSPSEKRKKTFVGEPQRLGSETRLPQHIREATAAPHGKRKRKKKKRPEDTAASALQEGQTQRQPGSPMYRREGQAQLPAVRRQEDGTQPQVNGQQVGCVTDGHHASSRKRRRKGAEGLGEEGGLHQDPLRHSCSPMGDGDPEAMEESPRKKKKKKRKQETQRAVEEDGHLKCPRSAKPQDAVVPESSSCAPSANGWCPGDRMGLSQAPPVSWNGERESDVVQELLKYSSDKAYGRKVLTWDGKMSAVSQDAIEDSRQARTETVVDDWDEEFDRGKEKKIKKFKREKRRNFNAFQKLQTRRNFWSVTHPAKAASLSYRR
How it was run: as §1

USP38 = target: T2, USP38 (UniProt Q8NB14)
T2 sequence (whole entry): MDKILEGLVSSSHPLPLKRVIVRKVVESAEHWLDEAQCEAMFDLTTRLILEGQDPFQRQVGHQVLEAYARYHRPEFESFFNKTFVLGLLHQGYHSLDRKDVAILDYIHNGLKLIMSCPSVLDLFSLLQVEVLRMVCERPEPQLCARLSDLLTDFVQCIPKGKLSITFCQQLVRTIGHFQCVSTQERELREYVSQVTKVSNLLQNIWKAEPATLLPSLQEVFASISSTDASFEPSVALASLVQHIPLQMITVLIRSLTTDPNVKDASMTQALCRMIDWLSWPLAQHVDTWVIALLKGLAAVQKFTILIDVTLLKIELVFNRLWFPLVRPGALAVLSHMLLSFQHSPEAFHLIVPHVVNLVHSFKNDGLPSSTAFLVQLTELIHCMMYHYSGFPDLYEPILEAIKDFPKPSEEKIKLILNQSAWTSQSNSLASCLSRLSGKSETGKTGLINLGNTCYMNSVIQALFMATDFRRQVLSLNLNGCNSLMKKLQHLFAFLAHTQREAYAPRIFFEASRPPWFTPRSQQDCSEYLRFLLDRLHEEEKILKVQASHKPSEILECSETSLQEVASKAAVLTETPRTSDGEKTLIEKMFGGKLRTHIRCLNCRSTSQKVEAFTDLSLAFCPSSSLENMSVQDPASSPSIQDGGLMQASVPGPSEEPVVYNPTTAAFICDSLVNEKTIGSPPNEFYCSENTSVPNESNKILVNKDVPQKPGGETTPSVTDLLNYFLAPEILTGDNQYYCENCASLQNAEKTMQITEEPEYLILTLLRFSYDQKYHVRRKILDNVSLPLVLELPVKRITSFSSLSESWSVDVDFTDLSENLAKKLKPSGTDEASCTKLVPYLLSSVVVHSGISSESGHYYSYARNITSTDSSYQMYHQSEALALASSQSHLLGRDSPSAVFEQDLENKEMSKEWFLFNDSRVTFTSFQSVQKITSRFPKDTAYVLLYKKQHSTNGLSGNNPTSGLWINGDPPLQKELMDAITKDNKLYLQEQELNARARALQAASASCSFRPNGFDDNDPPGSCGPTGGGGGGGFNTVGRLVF
How it was run: as §1

USP39 = target: T3, USP39 (UniProt Q53GS9)
T3 sequence (whole entry): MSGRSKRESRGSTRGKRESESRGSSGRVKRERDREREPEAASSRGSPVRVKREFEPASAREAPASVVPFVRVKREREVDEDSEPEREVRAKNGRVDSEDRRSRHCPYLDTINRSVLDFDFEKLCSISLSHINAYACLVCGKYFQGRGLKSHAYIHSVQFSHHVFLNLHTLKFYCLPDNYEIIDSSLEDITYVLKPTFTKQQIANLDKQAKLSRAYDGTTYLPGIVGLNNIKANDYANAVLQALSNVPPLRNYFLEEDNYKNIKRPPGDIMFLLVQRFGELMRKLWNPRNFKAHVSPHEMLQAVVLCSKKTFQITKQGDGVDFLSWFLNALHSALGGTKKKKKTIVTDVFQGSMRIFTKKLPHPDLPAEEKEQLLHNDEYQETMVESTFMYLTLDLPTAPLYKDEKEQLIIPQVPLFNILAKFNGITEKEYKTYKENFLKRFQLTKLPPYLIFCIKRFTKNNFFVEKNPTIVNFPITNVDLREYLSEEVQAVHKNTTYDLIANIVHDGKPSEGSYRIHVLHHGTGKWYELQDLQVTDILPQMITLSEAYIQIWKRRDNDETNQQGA
How it was run: as §1

USP4 = target: T4, USP4 (UniProt Q13107)
T4 sequence (whole entry): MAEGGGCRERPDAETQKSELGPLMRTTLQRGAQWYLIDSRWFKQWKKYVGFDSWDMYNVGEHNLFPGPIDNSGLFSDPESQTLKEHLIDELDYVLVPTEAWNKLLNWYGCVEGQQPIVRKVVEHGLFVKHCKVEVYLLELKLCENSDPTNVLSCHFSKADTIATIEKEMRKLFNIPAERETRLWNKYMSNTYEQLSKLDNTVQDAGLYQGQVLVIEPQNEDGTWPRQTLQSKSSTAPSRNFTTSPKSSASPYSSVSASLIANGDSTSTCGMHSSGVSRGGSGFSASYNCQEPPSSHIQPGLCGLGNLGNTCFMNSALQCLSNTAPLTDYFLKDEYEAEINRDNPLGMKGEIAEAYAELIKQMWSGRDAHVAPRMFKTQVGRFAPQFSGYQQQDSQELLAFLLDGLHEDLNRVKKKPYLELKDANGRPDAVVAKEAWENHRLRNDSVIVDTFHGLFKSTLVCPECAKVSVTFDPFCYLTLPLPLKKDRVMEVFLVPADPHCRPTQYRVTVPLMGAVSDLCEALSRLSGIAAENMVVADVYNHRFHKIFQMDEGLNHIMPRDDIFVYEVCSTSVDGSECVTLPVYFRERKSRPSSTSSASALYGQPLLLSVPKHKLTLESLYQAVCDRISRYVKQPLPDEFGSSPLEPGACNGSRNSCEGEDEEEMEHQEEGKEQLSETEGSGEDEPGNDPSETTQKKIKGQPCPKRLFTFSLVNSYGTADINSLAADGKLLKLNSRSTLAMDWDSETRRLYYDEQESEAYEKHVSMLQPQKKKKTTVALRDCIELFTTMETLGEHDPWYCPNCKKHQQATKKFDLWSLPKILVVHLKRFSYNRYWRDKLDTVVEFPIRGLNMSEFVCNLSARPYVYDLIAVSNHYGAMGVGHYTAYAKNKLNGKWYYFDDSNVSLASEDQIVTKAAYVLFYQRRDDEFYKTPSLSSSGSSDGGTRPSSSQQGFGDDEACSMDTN
How it was run: as §1

Measured: log2 ratio of Biotin-Ahx-Ub-VS probe labelling

Sequence of USP34 (Q70CQ2 whole entry, the tested form may be a part): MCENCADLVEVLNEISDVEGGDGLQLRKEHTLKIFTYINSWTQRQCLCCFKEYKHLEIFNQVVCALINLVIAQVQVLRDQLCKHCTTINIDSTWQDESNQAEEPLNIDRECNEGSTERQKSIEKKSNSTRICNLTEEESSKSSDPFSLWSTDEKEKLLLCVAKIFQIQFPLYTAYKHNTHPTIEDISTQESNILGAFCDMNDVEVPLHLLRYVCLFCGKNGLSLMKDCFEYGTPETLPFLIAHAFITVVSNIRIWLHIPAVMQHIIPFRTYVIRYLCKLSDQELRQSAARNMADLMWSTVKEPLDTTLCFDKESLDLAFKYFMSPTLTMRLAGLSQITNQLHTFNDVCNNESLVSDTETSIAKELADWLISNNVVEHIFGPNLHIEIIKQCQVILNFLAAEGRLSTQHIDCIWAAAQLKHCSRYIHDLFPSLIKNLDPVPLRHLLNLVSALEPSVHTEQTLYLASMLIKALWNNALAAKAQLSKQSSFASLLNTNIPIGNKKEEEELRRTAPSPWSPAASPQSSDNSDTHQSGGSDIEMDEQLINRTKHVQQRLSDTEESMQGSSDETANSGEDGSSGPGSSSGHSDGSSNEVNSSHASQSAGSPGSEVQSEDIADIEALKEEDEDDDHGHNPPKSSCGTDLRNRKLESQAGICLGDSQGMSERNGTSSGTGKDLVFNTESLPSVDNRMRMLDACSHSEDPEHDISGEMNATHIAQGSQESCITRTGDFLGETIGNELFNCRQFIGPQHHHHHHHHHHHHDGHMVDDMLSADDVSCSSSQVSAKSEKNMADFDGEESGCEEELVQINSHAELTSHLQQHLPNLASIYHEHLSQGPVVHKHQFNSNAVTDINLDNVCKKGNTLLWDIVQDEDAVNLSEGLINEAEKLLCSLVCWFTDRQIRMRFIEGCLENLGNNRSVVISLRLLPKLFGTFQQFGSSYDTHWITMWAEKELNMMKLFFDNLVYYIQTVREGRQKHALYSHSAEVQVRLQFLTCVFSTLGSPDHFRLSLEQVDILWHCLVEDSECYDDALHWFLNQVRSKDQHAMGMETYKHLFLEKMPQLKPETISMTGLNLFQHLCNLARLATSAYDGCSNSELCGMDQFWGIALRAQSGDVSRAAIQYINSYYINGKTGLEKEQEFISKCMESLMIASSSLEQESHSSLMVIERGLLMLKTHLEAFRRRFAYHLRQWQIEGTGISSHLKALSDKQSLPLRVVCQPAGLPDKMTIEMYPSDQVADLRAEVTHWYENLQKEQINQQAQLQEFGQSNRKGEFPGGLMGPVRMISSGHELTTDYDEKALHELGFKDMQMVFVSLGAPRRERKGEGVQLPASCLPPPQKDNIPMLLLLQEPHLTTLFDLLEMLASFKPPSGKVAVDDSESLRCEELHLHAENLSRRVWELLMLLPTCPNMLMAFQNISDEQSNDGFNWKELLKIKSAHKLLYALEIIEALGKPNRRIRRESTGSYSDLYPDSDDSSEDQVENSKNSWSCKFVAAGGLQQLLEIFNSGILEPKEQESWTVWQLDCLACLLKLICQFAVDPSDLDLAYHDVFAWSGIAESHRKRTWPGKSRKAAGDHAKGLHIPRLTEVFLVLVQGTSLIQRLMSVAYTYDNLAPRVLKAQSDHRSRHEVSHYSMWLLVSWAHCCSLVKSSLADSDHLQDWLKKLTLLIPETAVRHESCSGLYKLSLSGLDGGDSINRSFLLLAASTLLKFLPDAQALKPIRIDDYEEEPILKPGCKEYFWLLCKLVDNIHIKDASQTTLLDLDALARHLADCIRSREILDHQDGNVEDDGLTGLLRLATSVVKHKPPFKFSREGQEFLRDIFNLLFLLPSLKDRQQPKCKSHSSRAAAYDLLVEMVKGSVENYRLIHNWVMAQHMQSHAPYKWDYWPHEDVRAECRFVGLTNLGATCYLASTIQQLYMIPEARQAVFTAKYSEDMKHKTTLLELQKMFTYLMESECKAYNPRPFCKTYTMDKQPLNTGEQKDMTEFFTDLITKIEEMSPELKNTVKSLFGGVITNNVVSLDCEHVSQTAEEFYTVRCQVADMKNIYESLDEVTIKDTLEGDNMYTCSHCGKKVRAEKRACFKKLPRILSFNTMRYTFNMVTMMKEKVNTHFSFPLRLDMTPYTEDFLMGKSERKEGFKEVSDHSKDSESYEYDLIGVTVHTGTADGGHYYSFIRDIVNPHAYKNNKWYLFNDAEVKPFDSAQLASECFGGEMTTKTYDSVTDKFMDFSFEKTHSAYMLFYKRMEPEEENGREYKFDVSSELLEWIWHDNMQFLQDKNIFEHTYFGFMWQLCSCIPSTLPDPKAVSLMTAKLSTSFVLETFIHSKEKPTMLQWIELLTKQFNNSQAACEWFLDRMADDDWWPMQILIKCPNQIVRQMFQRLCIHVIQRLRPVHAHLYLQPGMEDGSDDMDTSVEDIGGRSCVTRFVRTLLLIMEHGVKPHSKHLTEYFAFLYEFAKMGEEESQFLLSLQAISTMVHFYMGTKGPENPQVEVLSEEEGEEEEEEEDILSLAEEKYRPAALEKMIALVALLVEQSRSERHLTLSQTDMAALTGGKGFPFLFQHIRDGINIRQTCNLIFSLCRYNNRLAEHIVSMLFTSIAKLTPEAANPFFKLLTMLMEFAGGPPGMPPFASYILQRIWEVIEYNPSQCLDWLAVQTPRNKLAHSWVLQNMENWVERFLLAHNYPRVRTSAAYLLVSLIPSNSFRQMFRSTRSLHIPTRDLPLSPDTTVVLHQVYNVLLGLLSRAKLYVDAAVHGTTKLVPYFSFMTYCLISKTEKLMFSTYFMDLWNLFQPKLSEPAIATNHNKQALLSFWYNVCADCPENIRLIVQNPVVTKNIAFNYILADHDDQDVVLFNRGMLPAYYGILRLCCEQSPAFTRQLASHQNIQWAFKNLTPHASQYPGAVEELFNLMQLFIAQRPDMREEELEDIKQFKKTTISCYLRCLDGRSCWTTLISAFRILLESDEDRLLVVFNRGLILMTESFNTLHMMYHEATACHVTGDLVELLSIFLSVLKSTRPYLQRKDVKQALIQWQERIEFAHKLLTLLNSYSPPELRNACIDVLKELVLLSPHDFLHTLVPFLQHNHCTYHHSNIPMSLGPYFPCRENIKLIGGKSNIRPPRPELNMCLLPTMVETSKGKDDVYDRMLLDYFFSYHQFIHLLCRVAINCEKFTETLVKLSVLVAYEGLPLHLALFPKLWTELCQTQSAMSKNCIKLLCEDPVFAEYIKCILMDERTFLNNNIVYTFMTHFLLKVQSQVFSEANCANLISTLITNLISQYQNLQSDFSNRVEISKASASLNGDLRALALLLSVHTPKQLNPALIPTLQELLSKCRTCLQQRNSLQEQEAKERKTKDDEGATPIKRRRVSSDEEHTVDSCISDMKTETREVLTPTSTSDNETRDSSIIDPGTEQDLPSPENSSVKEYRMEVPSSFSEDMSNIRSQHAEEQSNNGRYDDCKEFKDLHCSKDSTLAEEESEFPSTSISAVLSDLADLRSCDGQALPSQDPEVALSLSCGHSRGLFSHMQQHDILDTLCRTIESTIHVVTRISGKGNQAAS

CNC(=O)Cn1cc(NC(=O)CCl)cn1
inactive: USP34 -0.0314 | USP36 -0.0542 | USP38 -0.0407 | USP39 0.234 | USP4 -0.0895
